# Assay results taken from PubChem BioAssay AID2108 (National Center for Advancing Translational Sciences (NCATS), 2009).
# Records with an inconclusive call do not appear. Active and inactive are the calls of the source. Calls come from the whole dose curve; as a rule, active = well fitted curve in the direction sought with a large enough effect; inconclusive = small, poorly fitted or top-dose-only effect, or effect the other way, or another doubt; inactive = no such curve, though single readings can be large or run the other way.
# Biological target: Alpha-galactosidase A (Homo sapiens) (UniProt P06280)
# Assay: Confirmation of Inhibitors of Human alpha-Galactosidase Using Spleen Homogenate
# Settings: alpha-galactosidase enzyme activity; series mostly up to 56.2 µM
# How it was run: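 Human spleen homogenate (1 ug) with 1 mM 4-methylumbelliferyl-alpha-D-galactopyranoside in citrate-phosphate pH 5.0, 0.01% Tween-20, 37C 40 min; compounds 0.5 nM–58 uM final. Stopped at pH 10, fluorescence Ex 365/Em 440; AC50 from Hill fits.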
# Chain of Alpha-galactosidase A (Homo sapiens) (P06280 32-429 limits assumed): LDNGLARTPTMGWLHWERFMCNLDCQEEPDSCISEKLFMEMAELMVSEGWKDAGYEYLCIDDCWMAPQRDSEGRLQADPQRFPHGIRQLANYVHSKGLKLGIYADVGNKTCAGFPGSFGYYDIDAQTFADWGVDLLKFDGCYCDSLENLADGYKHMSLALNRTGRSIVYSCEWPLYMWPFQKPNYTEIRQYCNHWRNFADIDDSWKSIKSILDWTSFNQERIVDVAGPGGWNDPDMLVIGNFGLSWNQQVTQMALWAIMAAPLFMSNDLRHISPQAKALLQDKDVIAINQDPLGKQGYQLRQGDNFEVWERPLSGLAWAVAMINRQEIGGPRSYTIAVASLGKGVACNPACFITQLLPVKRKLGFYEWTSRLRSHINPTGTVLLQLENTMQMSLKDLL
row,Structure (SMILES),outcome
1,O=C(CSc1nc(C2CC2)nc2ccccc12)Nc1cccc(O)c1,inactive
2,Cc1ccc(CCNC(=O)CNC(=S)N(Cc2ccccc2)Cc2cccnc2)cc1,inactive
3,COc1ccc(NC(=O)CC2Nc3cc(C)c(C)cc3NC2=O)c([N+](=O)[O-])c1 (configuration not stated),inactive
4,CC(=O)N1CCN(c2ccc(NCc3ccccc3)cc2)CC1,inactive
5,O=C(Nc1cc(S(=O)(=O)N2CCOCC2)ccc1N1CCCC1)c1cc(=O)[nH]c2ccccc12,inactive
6,COCCNc1c(-c2ccc(O)cc2)nc2ccc(Cl)cn12,inactive
7,Cc1sc(-c2cc3ccccc3oc2=O)nc1-c1ccc(Cl)cc1,inactive
8,CCNc1ccc(C2(O)C(=O)c3ccccc3C2=O)cc1,inactive
9,CCOC(=O)c1cc2c(=O)n3cccc(C)c3nc2n(CCCOC)c1=NC(=O)c1cccnc1,inactive
10,O=C(CNc1ccc(Cl)cc1)c1ccc(Br)cc1,inactive
11,COc1ccc(/C=c2\s/c(=C/C(=O)c3ccc(C)cc3)[nH]c2=O)cc1OC,inactive
12,CC(C)(C)c1ccc(OCC(=O)NC(Cc2c[nH]c3ccccc23)C(=O)O)cc1 (configuration not stated),inactive
13,CCOC(=O)C(CC)Sc1ncnc2c1c(-c1ccccc1)cn2-c1ccc(OC)cc1 (configuration not stated),inactive
14,CC/C(=N\NC(=O)c1c(C)nc2ccccn12)c1ccc(Cl)cc1,inactive
15,O=S(=O)(c1ccc2c(c1)C(=NNc1ccccc1)c1cc(S(=O)(=O)N3CCOCC3)ccc1-2)N1CCOCC1,inactive
16,O=C(CSc1ccccc1)Nc1nnc(/C=C/c2ccccc2)s1,inactive
17,CCS(=O)(=O)N1Cc2ccccc2CC1C(=O)Nc1ccc(NC(C)=O)cc1 (configuration not stated),inactive
18,O=S(=O)(c1ccc(Br)cc1)N1CCOCC1,inactive
19,Cc1cc(C)c(C(=O)Cn2cnc3cc([N+](=O)[O-])ccc3c2=O)cc1C,inactive

row,Structure (SMILES),outcome
1,Nc1cnc(Nc2ccc(Br)cc2)nc1N,inactive
2,COc1ccc(NS(=O)(=O)c2ccc(O)c(NC(=O)c3cc4c(C)nn(-c5ccc(F)cc5)c4s3)c2)cc1,inactive
3,Nc1cccc(S(=O)(=O)N2CCOCC2)c1,inactive
4,c1ccc(-c2nc3nc4ccccc4nc3n2CC2CCCO2)cc1 (configuration not stated),inactive
5,Cc1c(OCC(F)(F)F)ccnc1CS(=O)c1nc2ccccc2[nH]1 (configuration not stated),inactive
6,COc1cc(/C=C/c2ccc3ccccc3n2)cc(OC)c1O,inactive
7,COc1ccc(-n2cc(CNCCc3ncc(C)[nH]3)c(-c3ccccc3Cl)n2)cc1,inactive
8,COc1ccc(Cc2nnc(NC(=O)CSc3ccc(Cl)cc3)s2)cc1,inactive
9,OCC1NCC(O)C(O)C1O (configuration not stated),inactive
10,CSc1ccccc1NC(=O)CN(C)CC(=O)NCc1ccccc1,inactive
11,Cc1ccc(CNc2ccc(N3CCOCC3)cc2)cc1,inactive
12,Cc1ccc(S(=O)(=O)N2CCN(C(=O)CSc3nc4ccccc4c(=O)[nH]3)CC2)c(C)c1,inactive
13,C(=C/c1nccc2c1[nH]c1ccccc12)/c1ccc2c(c1)OCO2,inactive
14,O=C1CCCC/C1=C\Nc1ccc(O)cc1,inactive
15,COc1ccc(-c2cc(=O)c(C(=O)c3ccc(C)cc3)n[nH]2)cc1,inactive
16,Cc1ccccc1Nc1c(-c2cccs2)nc2cccc(C)n12,inactive
17,CC(=O)c1ccc(N2CCN(S(=O)(=O)c3ccc4c(c3)CC(=O)N4)CC2)cc1,inactive
18,CC1S/C(=N\N=C\c2cccc([N+](=O)[O-])c2)N(C(C)(C)C)C1=O (configuration not stated),inactive
